Tau FP inhib = qHTS for Inhibitors of Tau Fibril Formation, Fluorescence Polarization. AID 1468, 2008. Potency, µM (titrated, usually from 57.7 µM), for the others: at the highest dose activity, negative = inhibition, most hits filed as inhibitors. 280,000 tested, 0.39% active. K18 P301L tau heparin fibrillization, Alexa594 FP, 6 h; further: nearly all actives have a fitted effect of over 55% in size
Target sequence (P10636 561-689 P618L limits assumed): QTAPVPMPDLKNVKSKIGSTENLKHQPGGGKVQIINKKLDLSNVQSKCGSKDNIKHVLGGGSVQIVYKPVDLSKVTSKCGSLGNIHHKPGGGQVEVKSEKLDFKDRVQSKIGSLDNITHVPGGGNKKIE
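FP of Alexa 594-tau after heparin (20 uM) induction. Substrate: human K18 P301L, 15 uM unlabeled, 0.24 uM labeled. Buffer 100 mM sodium acetate pH 7. 6 hr, 37 C.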
Tau fibril ThT = qHTS for Inhibitors of Tau Fibril Formation, Thioflavin T Binding; Microtubule-associated protein tau (Homo sapiens), P10636; recombinant tau K18 P301L, heparin-induced fibrillization, ThT fluorescence; Potency, µM (titrated, usually from 57.4 µM), without a hit: at the highest dose activity, negative = inhibition, usual class: inhibitors; 270,000 tested, 2.1% active; AID 1460, 2008; further: nearly all actives have a fitted effect of over 55% in size
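Recombinant human tau K18 fragment […] carrying P301L, 15 uM unlabeled plus 0.24 uM Alexa 594-labeled, was fibrillized with 20 uM heparin in 100 mM sodium acetate pH 7 for 6 hr at 37 C; 30 uM ThT fluorescence read after 1 hr.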
TRb SRC2 PPI = qHTS for Inhibitors of the Interaction of Thyroid Hormone Receptor and Steroid Receptor Coregulator 2 | TRbeta-SRC2 peptide binding, fluorescence polarization; receptor liganded with 1 µM T3 | Potency, µM (series often up to 106 µM), for the others: top-dose activity change, negative = inhibition, actives largely listed as inhibitors | 280,000 tested, 0.065% active;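 further: plate controls were bound peptide for no effect and peptide without receptor for full effect; nearly all actives have a fitted effect of over 50% in size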
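A fluorescence polarization screen tested compounds at multiple concentrations against complex formation between 0.6 uM TRb ligand-binding domain and 20 nM Texas Red SRC2 peptide, with 1 uM T3 present; readout after 5 hr.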
GoLoco inh red = qHTS Assay for Inhibitors of RGS12 GoLoco Motif Activity (Red Fluorophore); Gai1:RGS12 GoLoco peptide FP, rhodamine, 10 min; AID 880, 2007; Potency, µM (top dose mostly 61.6 µM), inactives show top-dose activity, negative = inhibition, usual class: inhibitors; 230,000 tested, 0.44% active; active means well fitted inhibition curve with a large enough effect, not every such curve was filed as active; inactive means no such curve, though single readings can be large or run the other way; further: nearly all actives have a fitted effect of over 30% in size
Target sequence (P63096 whole entry, looked up): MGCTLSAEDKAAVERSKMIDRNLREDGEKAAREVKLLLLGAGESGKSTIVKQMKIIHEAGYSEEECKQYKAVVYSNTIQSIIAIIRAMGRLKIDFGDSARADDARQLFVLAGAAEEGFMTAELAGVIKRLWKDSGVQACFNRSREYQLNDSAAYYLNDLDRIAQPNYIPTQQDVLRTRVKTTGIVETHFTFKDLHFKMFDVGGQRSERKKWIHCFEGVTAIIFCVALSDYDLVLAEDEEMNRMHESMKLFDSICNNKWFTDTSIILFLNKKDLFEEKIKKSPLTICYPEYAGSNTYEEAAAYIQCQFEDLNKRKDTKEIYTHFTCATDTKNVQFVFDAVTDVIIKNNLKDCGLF
TexasRed fluor = Total Fluorescence Counterscreen for Inhibitors of the Interaction of Thyroid Hormone Receptor and Steroid Receptor Coregulator 2; TRb/SRC2 Texas Red total fluorescence interference; Potency, µM (top dose mostly 106 µM), without a hit: top-dose fluorescence change, negative = quenching; 280,000 tested, 0.29% active; active means well fitted curve in either direction with a large enough effect; inconclusive means small, poorly fitted or top-dose-only effect
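Flags fluorescent or light-absorbing compounds by total fluorescence, S + 2P, at 555 nm excitation and 632 nm emission. Mixture: 20 nM Texas Red SRC2 peptide, 0.6 uM human TRb LBD, 1 uM T3, 5% DMSO; compound exposure 5 h at ambient temperature.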
Tau fluor counter = Counterscreen qHTS for Inhibitors of Tau Fibril Formation, Fluorescence Polarization; AID 1463, 2008; Potency, µM (titrated, usually from 57.7 µM), for the others: at the top dose activity change, negative = decrease; tau K18 P301L (four-repeat tau fragment) Alexa594 fluorescence, heparin fibrillization; 280,000 tested, 0.93% active; further: nearly all actives have a fitted effect of over 55% in size
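Human K18 P301L tau (15 uM unlabeled plus 0.24 uM Alexa 594-labeled, final) in 100 mM sodium acetate pH 7 was mixed with compound and 20 uM heparin and incubated 6 hr at 37 C.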
Starred values were filed as active, the others as inactive; ? = inconclusive; . = not tested or not shown; ! = a repeat was not active; [ ] = dose if it differs, or a comment. Compounds with a hit are over-represented: about 3.2% of the library has one in this group of screens. Unless noted, the call rests on the fitted dose curve; in most records, active means well fitted curve in the direction sought with a large enough effect; inconclusive means small, poorly fitted or top-dose-only effect, or another doubt; inactive means no such curve, though single readings can be large; an effect the other way counts as inactive or inconclusive. Unless noted, on the % scale 0 is the no-effect control and ±100 the full control effect; potency means the concentration at half of the fitted maximal effect.

SMILES | Tau FP inhib | Tau fibril ThT | TRb SRC2 PPI | GoLoco inh red | TexasRed fluor | Tau fluor counter
[O-]/[N+](=C/c1cccnc1)c1ccc(Br)cc1 | ? | 28.2µM* | 1.7% | 7.3% | -2.7% | -20.3%
COc1ccc(C(=O)Nc2ccc(S(=O)(=O)N(Cc3ccccc3)c3ccccc3)cc2)cc1 | 15.8µM* | ? | 7.9% | . | -3.2% | ?
O=C(Nc1ccc2nc(-c3cccs3)c(-c3cccs3)nc2c1)NC1CC1 | 22.4µM* | ? | 0.7% | 6.8% | 2.6% | ?
O=C1NC(=O)N(c2ccccc2)C(=O)/C1=C\C=C\c1ccccc1 | ? | 11.2µM* | 3.6% | -2.2% | -4.4% | -21.8%
CN1C(=O)NC(=O)/C(=C/c2ccc(C(=O)O)cc2)C1=O | 3.9% | . | -6.6% | 1.3% | -3.0% | ?
COc1cc2c(cc1O)-c1c(O)c(OC)cc3c1[C@H](C2)N(C)CC3 | ? | 28.2µM* | -5.9% | -13.2% | -4.4% | ?
CC(C)=CC1[C@H](C(=O)OCc2cccc(Oc3ccccc3)c2)C1(C)C (stereo partly drawn) | . | . | 7.6%[201 µM] | . | 1.8%[201 µM] | .
C[N+]1(C)CCCCC1 | . | . | -1.6%[201 µM] | . | 2.4%[201 µM] | .
CN(C)c1ccc(C=C2C(=O)NC(=S)NC2=O)cc1[N+](=O)[O-] | ? | 31.6µM* | 3.4% | -11.9% | 0.4% | ?
CN1CCN(c2ccc(N)cc2)CC1 | ? | 25.1µM* | -16.4% | 0.4% | 0.3% | ?
CCC(C)N1C(=O)/C(=C/c2ccc3c(c2)CCN3CCCCl)C(=O)NC1=S (stereo not drawn) | ? | 31.6µM* | -4.0% | 134.1% | -41.5% | ?
Cc1ccc(N=Nc2cc(C)ccc2N)cc1 | 18.4% | 11.2µM* | 0.6% | 4.4% | -1.4% | 17.8µM*[quencher]
C[C@@H]1[C@@H](C)N1C[C@H](O)Cn1ccnc1[N+](=O)[O-] (stereo partly drawn) | . | . | . | 3.9%[14.2 µM] | . | .
CN1CCc2nc3sc(C#N)c(N)c3c(-c3cccs3)c2C1 | ? | 28.2µM* | -0.5% | 36.4% | -9.1% | ?
Oc1cccc2nc3ccccc3nc12 | -10.8% | 15.8µM* | -11.5% | -3.0% | -5.8% | -21.2%
CCCCCOc1ccc(C)cc1CN(CCCl)CCCl | 0.9% | ? | 31.6µM* | 8.8% | -1.4% | -10.8%
O=C1NC(=O)N(c2ccccc2)C(=O)/C1=C\c1ccc([N+](=O)[O-])o1 | ? | 17.8µM* | 8.1% | 70.5% | 17.3% | ?
Cn1c(O)c(/C=C/C=Nc2ccccc2)c(=O)n(C)c1=S | ? | ? | -0.1% | . | -4.4% | 6.31µM*[fluorescent]
O=C/C(Cl)=C(/Cl)C(=O)O | . | . | -4.1%[201 µM] | . | 1.3%[201 µM] | .
CCOc1ccc(Cc2c(O)[nH]c(=O)[nH]c2=O)cc1 | 25.1µM* | 28.2µM* | -19.9% | 4.7% | 1.1% | -14.4%
CCOc1ccc(C(C)(C)COCc2cccc(Oc3ccccc3)c2)cc1 | . | . | 0.0%[201 µM] | . | 0.0%[201 µM] | .
Nc1ccccc1O.O.O=C(O)[C@H]1[O][Sb][O][C@H]1C(=O)O | . | . | . | 5.3%[14.2 µM] | . | .
COCCNP(=O)(c1ccccc1)c1nc2ccccc2s1 (stereo not drawn) | -9.6% | -13.6% | 3.2% | -8.4% | 3.0% | -16.2%

Screening data (PubChem BioAssay)
